Screening results (PubChem)
Sampled rows, rich in hits. Any-hit rate of the full collection: about 22%.
CYP2C19 act: increases human CYP2C19 enzyme activity | P33261 | recombinant CYP2C19, luciferin-H EGE luminescence; hits give high values; 0 = fully inhibited enzyme, 1 = untreated enzyme | activation factor at 5 µM | 96,000 tested, under 10 active;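 active = activation factor of at least 2 at 5 µM in the primary screen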;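 also: 0 = wells with 2.5 mM tranylcypromine and 1 = vehicle-only wells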
Target sequence (P33261 whole entry, looked up): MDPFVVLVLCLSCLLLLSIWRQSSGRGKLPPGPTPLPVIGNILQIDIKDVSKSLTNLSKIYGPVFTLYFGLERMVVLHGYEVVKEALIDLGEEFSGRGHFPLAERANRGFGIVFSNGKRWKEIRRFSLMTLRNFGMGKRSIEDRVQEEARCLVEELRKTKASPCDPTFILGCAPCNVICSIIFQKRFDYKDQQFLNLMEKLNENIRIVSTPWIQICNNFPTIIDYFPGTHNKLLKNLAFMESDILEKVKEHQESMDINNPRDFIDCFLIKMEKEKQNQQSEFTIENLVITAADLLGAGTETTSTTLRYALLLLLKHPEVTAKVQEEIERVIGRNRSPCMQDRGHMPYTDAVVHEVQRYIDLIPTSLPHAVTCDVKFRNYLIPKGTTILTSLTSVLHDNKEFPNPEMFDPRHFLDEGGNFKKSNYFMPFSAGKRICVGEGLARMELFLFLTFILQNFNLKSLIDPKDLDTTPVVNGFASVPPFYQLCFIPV
CYP2C19 inhib: human CYP2C19 inhibition. inhibition, % at 5 µM. P33261. actives 21% (n = 96,000). CYP2C19 Supersomes, luciferin-H EGE luminescence, 30 min;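 active = CYP2C19 inhibition above a set limit at 5 µM in the primary screen, cut at about 50% in these data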;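 also: plate controls were negative control wells for no effect and 2.5 mM tranylcypromine positive control for full effect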
E-sel TNF inh: TNF alpha driven E-selectin expression inhibition. actives 0.71% (n = 120,000). HUVEC TNFa-induced E-selectin immunofluorescence, high content. inhibition, % at 2 µM;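 active = inhibition above the batch mean plus 3 SD, and confirmed as a hit on visual image review, cut at about 43% in these data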;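 also: 0% = TNF-stimulated DMSO wells and 100% = unstimulated control wells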
CYP2C9 inhib: human CYP2C9 inhibition | inhibition, % at 5 µM | P11712 | actives 20% (n = 96,000) | CYP2C9 Supersomes, luciferin-H conversion, luminescence;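 active = blocking of liver enzyme CYP2C9 beyond about 50% at 5 µM, limit read from the data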
F-actin modifier: modifiers of cytoskeleton assembly | HUVEC TNFa F-actin phalloidin imaging, high content | inhibition, % at 2 µM | actives 0.18% (n = 91,000) | AID 836;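 active = inhibition above the batch mean plus 3 SD and confirmed as a hit by visual image inspection, cut at about 30% in these data, passing the limit was not always enough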
CYP2C9 activ: increases human cytochrome P450 2C9 activity. P11712. recombinant CYP2C9, luciferin-H conversion, luminescence; hits give high values; factor 1 = untreated enzyme, 0 = blocked. activation factor at 5 µM. actives 1.4% (n = 96,000). AID 1024;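 active = activation factor of 2 or more for CYP2C9 at a 5 µM dose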;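 also: 0 = sulfaphenazole-blocked wells and 1 = vehicle-only wells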
Numbers without * were called inactive; . = not tested or not shown.

SMILES | CYP2C19 act | CYP2C19 inhib | E-sel TNF inh | CYP2C9 inhib | F-actin modifier | CYP2C9 activ
NC(=O)CSc1nnc(Cc2cccs2)n1C1CCCCC1 | 1.1 | -6.1 | 10.4 | -11.4 | . | 1.1
c1ccc2cc(CN3CCOCC3)ccc2c1 | 0.6 | 36.2 | 14.6 | -15.8 | -11.6 | 1.2
N#C/C(=C\Nc1ccc2c(c1)OCCO2)c1nc2ccccc2[nH]1 | 0.8 | 23.5 | 7.9 | -0.5 | 2.3 | 1
CN1C2CCC1/C(=C\c1ccccc1)C(=O)/C2=C\c1ccccc1 | 0.6 | 40.3 | 14.9 | -124.2 | -2.2 | 2.2*
Cc1nn(Cc2ccccc2)c(N)c1-c1ccccc1 | 0.4 | 63.2* | . | 20.7 | 22.4 | 0.8
Cc1ccc(S(=O)(=O)NCC2CCC(C(=O)NCCCN3CCOCC3)CC2)cc1 (stereo not drawn) | 1 | -1.7 | -19.7 | 1.9 | -1.9 | 1
Cc1ccc(CSc2nnc(-c3ccco3)n2N)cc1 | 0.9 | 7.7 | . | -18.7 | . | 1.2
C=CCn1c(SC(CCO)C(=O)NCc2ccco2)nc2sc3c(c2c1=O)CCC3 (stereo not drawn) | 0.9 | 13.0 | 22.7 | 55.6* | 27.6 | 0.4
CN(Cc1ccccc1)c1ccc([N+](=O)[O-])cc1C(=O)O | . | . | -9.8 | . | . | .
O=C(Oc1ccc(Cl)c2cccnc12)c1ccco1 | 0.5 | 53.4* | -2.7 | 24.1 | 3.7 | 0.8
CC(C)N(Cc1nc(-c2ccc(Cl)cc2)no1)C(=O)c1cccs1 | 0.2 | 78.1* | -1.4 | 89.1* | -8.0 | 0.1
O=C(NCc1ccco1)c1cnn2c(C(F)F)cc(-c3ccccc3)nc12 | 1 | 1.4 | -0.2 | 57.8* | -9.4 | 0.4
Nc1cc(-c2ccccc2)nn1S(=O)(=O)c1ccc(F)cc1 | 0 | 99.5* | . | 97.1* | -22.4 | 0
Cc1ccc(S(=O)(=O)Cn2nnnc2C(C(C)C)N2CCSCC2)cc1 (stereo not drawn) | 0.8 | 23.9 | -28.9 | 68.6* | 1.7 | 0.3
c1cnc(N2CCN(c3ncnc4c3oc3ccccc34)CC2)nc1 | 0.7 | 29.9 | . | 30.2 | . | 0.7
CC(C)(C)NC(=O)CSc1nnc(-c2ccncc2)o1 | . | . | 8.2 | . | . | .
COc1ccc(S(=O)(=O)NCc2ccc3c(c2)OCO3)cc1C(=O)O | 1.1 | -10.8 | -7.7 | -43.9 | . | 1.4
COc1ccc(-c2noc(CSc3nnc(Cc4ccccc4)n3-c3cccc(C)c3)n2)cc1OC | 0 | 97.9* | -1.0 | 54.6* | -23.7 | 0.5
COC(=O)C(NC(C)=O)(Nc1nc2ccc(S(C)(=O)=O)cc2s1)C(F)(F)F (stereo not drawn) | 1 | 2.0 | -34.9 | 64.1* | . | 0.4
O=C(O)C1CC=CCC1C(=O)Nc1ccccc1 (stereo not drawn) | 0.8 | 15.2 | 2.0 | 17.6 | . | 0.8
Cc1sc(NC(=O)CSc2nnc(C)c(=O)[nH]2)c(C#N)c1C | 0.9 | 11.5 | 1.7 | 97.4* | -12.8 | 0
Cc1ccc(OCC(=O)Nn2cnnc2)c(Br)c1 | . | . | -20.5 | . | -9.2 | .
Cc1cc(C)cc(-n2ccnc2SCC(=O)Nc2nccs2)c1 | 0.7 | 32.9 | -0.7 | 31.7 | -52.5 | 0.7
CCc1c(C(=O)OC)nnc2cc(C)nn12 | 0.9 | 12.7 | -11.3 | -2.7 | -11.3 | 1
O=C(c1ccco1)N1CCN(c2nc3ccccc3c(=O)n2-c2ccccc2)CC1 | 0.7 | 29.9 | . | 67.1* | 18.4 | 0.3
SMILES | CYP2C19 act | CYP2C19 inhib | E-sel TNF inh | CYP2C9 inhib | F-actin modifier | CYP2C9 activ
COCCCNc1oc(COc2ccc(Cl)cc2Cl)nc1C#N | 0 | 99.1* | . | 94.4* | -17.7 | 0.1
CCOc1ccc(C(=O)c2cc([N+](=O)[O-])ccc2Cl)cc1 | 0.7 | 34.3 | 5.9 | 75.9* | -20.7 | 0.2
CCCS(=O)(=O)Nc1c(C(=O)OC)[nH]c2ccccc12 | . | . | -2.2 | . | . | .
Cn1c(CCN2CCN(c3ccc(F)cc3)CC2)nc2cc(NC(=O)c3ccco3)ccc21 | 0.8 | 18.2 | . | 23.4 | 5.5 | 0.8
CC1(C)C(O)=C(c2nc3ccccc3[nH]2)C(=N)N1c1ccccc1 | 0.7 | 29.7 | . | 35.7 | 22.0 | 0.6
CCOc1ccccc1NC(=O)CCC(=O)Nc1ccccc1OCC | 0.5 | 47.1 | -2.7 | -165.9 | -11.8 | 2.7*
CCOC(=O)Nc1cccc(C(=O)O)c1 | . | . | 13.0 | . | . | .
COC(=O)CCN(C1CCCCC1)S(=O)(=O)c1ccc(S(=O)(=O)NC2CCCCC2)cc1 | 0 | 97.4* | 8.4 | 100.0* | -12.6 | 0
O=C(CCN1C(=O)c2ccccc2C1=O)Nc1ccc(F)cc1F | 0.6 | 36.4 | -16.5 | -3.7 | . | 1
CN1CCN(C(=O)CC23CC4CC(CC(C4)C2)C3)CC1 | 0.6 | 42.3 | -14.0 | -19.6 | 5.3 | 1.2
CC(CCc1ccccc1)NC(=O)c1ccc2nc(N3CCOCC3)sc2c1 (stereo not drawn) | . | . | 0.1 | . | . | .
C(=N\n1cnnc1)/c1ccc(OCc2ccccc2)cc1 | 0.3 | 70.4* | -1.2 | 81.0* | . | 0.2
Cc1cc(C)nc(N(C#N)Cc2ccccc2)n1 | 0.9 | 5.9 | -7.8 | -103.0 | 5.5 | 2*
Cc1nc(NCc2ccco2)c2c(C)c(C)sc2n1 | 0.2 | 77.0* | 6.3 | 82.0* | 14.6 | 0.2
COc1ccc(OCCOC(=O)c2cccs2)cc1 | 0.2 | 84.5* | 17.4 | 72.9* | -11.7 | 0.3
O=C(NCC12CC3CC(CC(C3)C1)C2)c1nn2cccnc2c1Cl | 0.7 | 27.0 | 16.6 | 1.2 | -6.4 | 1
Nc1nnc(SCc2cccc(C(F)(F)F)c2)s1 | 0 | 95.5* | 20.8 | -26.4 | -4.3 | 1.3
Cc1cc(C)nc(Sc2nc(Cl)nc(N(c3ccccc3)c3ccccc3)n2)n1 | 0.3 | 66.8* | 2.2 | 51.6* | -8.0 | 0.5
C=CCOc1c(Br)cc(C2NC(=O)NC(C)=C2C(C)=O)cc1OCC (stereo not drawn) | 0.9 | 13.3 | 6.7 | 42.8 | 3.9 | 0.6
Cc1onc(-c2ccccc2Cl)c1C(=O)N1CCN(Cc2ccc3c(c2)OCO3)CC1 | . | . | -12.1 | . | . | .
CCOC(=O)CCSc1nnc(-c2cccnc2)n1-c1ccccc1OC | 0.5 | 54.0* | -11.9 | 22.5 | -7.0 | 0.8
CN(C)c1ncc(S(=O)(=O)c2ccc(Cl)cc2)c(-c2ccccc2)n1 | 0 | 97.0* | 8.4 | 60.5* | 10.5 | 0.4
Cc1cc(C)c(S(=O)(=O)Nc2nnc(C)s2)c(C)c1 | 1 | -1.7 | -14.0 | 86.4* | -39.9 | 0.1
Cc1[nH]c2ccccc2c1C(=O)CSc1n[nH]c(N)n1 | . | . | 17.3 | . | . | .
CCNC(=O)NC(=O)COC(=O)CNC(=O)COc1ccccc1 | 1.1 | -5.2 | -37.1 | -13.6 | . | 1.1
O=C(CSc1nnc(-c2cccnc2)o1)c1cc2ccccc2oc1=O | 1 | 0.0 | -17.5 | 69.6* | -17.1 | 0.3
